For 17 molecules, Potency results are on record in PubChem BioAssay (NCATS).

Values joined by “and” are separate entries in the source; they are usually repeats but may differ in a detail not shown here. Identical values can stand only once. Results filed as inconclusive are left out. A call without a number means that no potency is given here. Active and inactive are the calls of the source. The call rests on the fitted dose curve; in most records, active means well fitted cell-killing curve with a large enough effect; inconclusive means small, poorly fitted or top-dose-only effect; inactive means flat fitted curve, though single readings scatter.
Potency means the concentration at half of the fitted maximal effect.

The nature of the assay: Cell Viability - Renal Proximal Tubule (AID 545). Further: nearly all actives have a fitted effect of over 40% in size. Particulars: renal proximal tubule cells viability, primary cells of rat origin; series mostly up to 91.7 µM. The text has this: NIH Chemical Genomics Center [NCGC]
NIH Molecular Libraries Screening Centers Network [MLSCN]
National Institutes of Environmental Health Sciences [NIEHS]
National Toxicology Program [NTP]
We have developed a 1536-well cell-based assay for quantitative high throughput screening (qHTS) against a number of cell lines to determine in vitro cytotoxicity of small molecules. This particular assay uses the renal proximal tubule cells which are derived from normal kidney cells freshly isolated from rat.
NCGC Assay Protocol Summary:
The CellTiter-Glo luminescent cell viability assay (Promega) is a homogeneous method to measure the number of viable cells in culture. The end point readout of this assay is based on quantitation of intracellular ATP, an indicator of metabolic activity, using the luciferase reaction. Luciferase catalyzes the oxidation of beetle Luciferin to oxyluciferin and light in the presence of ATP. The luminescent signal is proportional to amount of ATP present.
Using the CellTiter-Glo luminescent cell viability assay, the amount of cellular ATP was measured in the renal proximal tubule cells with complete culture medium following compound treatment for 40 hours. The assay was performed in opaque white Kalypsys 1536-well plates. In the screen, tamoxifen and doxorubicin were used as positive controls. Library compounds were measured for their ability to cause acute toxicity in the cell line, as reflected by a decrease in intracellular ATP levels, in a concentration-dependent manner. […] AC50 values were determined from concentration-response data modeled with the standard Hill equation.
qHTS protocol for CellTiter Glo renal proximal tubule cell assay
[Step] [Parameter] [Value] [Description]
1. Reagent; 5 uL; 1000 renal proximal tubule cells/well
2. Time; 5 hr; 37 °C incubation
4. Controls; 23 nL; Tamoxifen 0.34 uM to 100 uM & Doxorubicin 0.02 nM to 100 uM
5. Time; 40 hr; 37 °C incubation
6. Reagent; 5 uL; CellTiter Glo reagent
7. Time; 20 min; Room Temperature
8. Detection; Luminescence; Viewlux plate reader
Keywords: cell viability, cytotoxicity, renal proximal tubule cells, luminescence, NTPHTS, NTPHTS_NCGC, NIEHS, EPA, DSSTox, MLSMR, MLSCN, NIH Roadmap, qHTS, NCGC
For the molecule `Nc1ccn([C@H]2CC[C@@H](CO)O2)c(=O)n1`, the Potency result is “inactive”.

Consider `Nc1c2c(nc3ccccc13)CCCC2`, for which the Potency result is “inactive”.

On to `Clc1ccc(C(c2ccccc2Cl)C(Cl)Cl)cc1` (configuration not stated), for which the Potency result was “inactive”.

With `Cc1cn([C@H]2C[C@H](N=[N+]=[N-])[C@@H](CO)O2)c(=O)[nH]c1=O`, the Potency entry is “inactive”.

With `CCC1(c2ccccc2)C(=O)NCNC1=O`, the Potency result was “inactive”.

In the case of `NCCS(=O)(=O)O`, the Potency entry was “inactive”.

For `Cc1cn([C@H]2C=C[C@@H](CO)O2)c(=O)[nH]c1=O`, the Potency entry is “inactive”.

For `COc1ccc2[nH]cc(CCNC(C)=O)c2c1`, the Potency entry was “inactive”.

`COc1ccc(CCN(C)CCCC(C#N)(c2ccc(OC)c(OC)c2)C(C)C)cc1OC` (configuration not stated): the Potency result was “inactive”.

Consider `CC(C)NCC(O)c1ccc(O)c(O)c1` (configuration not stated), for which the Potency result is “inactive”.

Regarding `COc1ccc2c(c1)c(CC(=O)O)c(C)n2C(=O)c1ccc(Cl)cc1`, the Potency result is “inactive”.

For `COc1cc2c(c(OC)c1OC)-c1ccc(OC)c(=O)cc1[C@@H](NC(C)=O)CC2`, the Potency is 25.1 nM (active) and 20 nM (active).

On to `NS(=O)(=O)c1cc2c(cc1Cl)NCNS2(=O)=O`, for which the Potency result is “inactive”.

Consider `CC(C)C(=O)Nc1ccc([N+](=O)[O-])c(C(F)(F)F)c1`, for which the Potency result was “inactive”.

Regarding `Cn1c(=O)c2[nH]cnc2n(C)c1=O`, the Potency entry was “inactive”.

Consider `N[C@@H](Cc1c[nH]c2ccc(O)cc12)C(=O)O`, for which the Potency entry is “inactive”.

Regarding `Cn1c(=O)c2c(ncn2C)n(C)c1=O`, the Potency result is “inactive”.
